Test [1] has as its target Protein kinase C gamma type (Homo sapiens) (UniProt P05129). Conditions: at 1 µM.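 Note: each value is an averaged percent inhibition of the enzyme.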
The target in test [2] is T1, Protein kinase C iota type (Homo sapiens) (UniProt P41743).
T1 sequence (whole entry): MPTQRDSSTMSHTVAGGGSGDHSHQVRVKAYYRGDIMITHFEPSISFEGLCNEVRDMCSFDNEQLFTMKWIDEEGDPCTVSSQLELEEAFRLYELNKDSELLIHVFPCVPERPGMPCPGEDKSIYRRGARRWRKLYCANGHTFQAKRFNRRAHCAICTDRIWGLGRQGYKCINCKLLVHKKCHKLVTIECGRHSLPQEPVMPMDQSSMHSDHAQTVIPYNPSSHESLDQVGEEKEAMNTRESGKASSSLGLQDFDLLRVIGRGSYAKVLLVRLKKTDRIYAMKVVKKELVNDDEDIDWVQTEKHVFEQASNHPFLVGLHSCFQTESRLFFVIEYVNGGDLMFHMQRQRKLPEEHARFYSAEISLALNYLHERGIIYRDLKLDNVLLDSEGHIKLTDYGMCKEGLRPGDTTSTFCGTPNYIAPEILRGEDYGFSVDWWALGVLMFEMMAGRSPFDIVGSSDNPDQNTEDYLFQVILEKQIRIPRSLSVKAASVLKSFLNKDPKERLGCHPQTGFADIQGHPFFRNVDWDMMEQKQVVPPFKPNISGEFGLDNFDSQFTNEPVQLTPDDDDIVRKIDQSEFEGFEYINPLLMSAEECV
Conditions: at 0.1 µM.

Test [3] deals with T1, Protein kinase C iota type (Homo sapiens). Conditions: at 1 µM.
Test [4] concerns the target Protein kinase C theta type (Homo sapiens) (UniProt Q04759). Conditions: at 0.1 µM.
The target is the same in test [5]. Conditions: at 1 µM.
For test [6], the target named is Protein kinase C beta type (Homo sapiens) (UniProt P05771). Conditions: at 0.1 µM.
Chain of Protein kinase C beta type (Homo sapiens) (P05771 2-671 limits assumed): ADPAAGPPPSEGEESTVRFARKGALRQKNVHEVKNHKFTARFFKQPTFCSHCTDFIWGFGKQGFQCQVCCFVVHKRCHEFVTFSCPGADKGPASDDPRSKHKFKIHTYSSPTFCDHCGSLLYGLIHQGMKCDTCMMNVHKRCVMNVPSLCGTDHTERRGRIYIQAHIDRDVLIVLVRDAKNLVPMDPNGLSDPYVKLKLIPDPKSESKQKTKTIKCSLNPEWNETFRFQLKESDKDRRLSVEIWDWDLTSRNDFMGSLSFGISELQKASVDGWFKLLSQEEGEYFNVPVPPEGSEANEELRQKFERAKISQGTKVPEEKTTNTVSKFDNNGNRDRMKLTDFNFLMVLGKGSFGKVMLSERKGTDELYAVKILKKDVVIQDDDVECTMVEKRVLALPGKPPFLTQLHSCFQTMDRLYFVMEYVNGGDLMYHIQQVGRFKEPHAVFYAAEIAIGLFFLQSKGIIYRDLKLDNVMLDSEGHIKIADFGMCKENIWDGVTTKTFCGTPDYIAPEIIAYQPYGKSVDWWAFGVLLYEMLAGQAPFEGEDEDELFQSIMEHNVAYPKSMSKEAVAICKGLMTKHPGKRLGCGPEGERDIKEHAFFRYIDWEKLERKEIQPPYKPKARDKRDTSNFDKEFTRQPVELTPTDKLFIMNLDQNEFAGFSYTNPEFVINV
For test [7] the target is unchanged. Conditions: at 1 µM.
Test [8] concerns the target T2, Serine/threonine-protein kinase D1 (Homo sapiens) (UniProt Q15139).
T2 sequence (whole entry): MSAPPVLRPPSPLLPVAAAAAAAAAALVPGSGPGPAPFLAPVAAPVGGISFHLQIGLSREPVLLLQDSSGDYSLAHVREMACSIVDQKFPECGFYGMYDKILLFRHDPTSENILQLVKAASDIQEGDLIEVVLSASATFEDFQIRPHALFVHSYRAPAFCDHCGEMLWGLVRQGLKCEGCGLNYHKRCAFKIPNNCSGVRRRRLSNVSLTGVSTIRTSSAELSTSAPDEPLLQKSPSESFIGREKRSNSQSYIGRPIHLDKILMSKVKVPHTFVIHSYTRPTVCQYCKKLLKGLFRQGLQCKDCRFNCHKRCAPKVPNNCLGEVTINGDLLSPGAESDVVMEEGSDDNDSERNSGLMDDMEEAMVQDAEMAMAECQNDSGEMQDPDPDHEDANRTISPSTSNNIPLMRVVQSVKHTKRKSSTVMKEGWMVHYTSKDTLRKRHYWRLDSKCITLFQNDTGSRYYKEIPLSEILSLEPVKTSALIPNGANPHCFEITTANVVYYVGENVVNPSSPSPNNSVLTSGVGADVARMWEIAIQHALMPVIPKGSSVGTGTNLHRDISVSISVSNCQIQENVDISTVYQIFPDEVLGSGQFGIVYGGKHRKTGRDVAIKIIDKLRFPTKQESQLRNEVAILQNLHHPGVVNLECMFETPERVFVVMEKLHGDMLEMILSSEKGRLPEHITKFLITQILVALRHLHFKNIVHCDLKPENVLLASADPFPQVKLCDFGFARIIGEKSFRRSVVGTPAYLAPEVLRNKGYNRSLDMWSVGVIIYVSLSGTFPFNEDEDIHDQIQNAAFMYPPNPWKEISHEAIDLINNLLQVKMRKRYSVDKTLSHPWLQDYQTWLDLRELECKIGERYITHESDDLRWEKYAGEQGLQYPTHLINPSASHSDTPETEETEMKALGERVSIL
Conditions: at 0.1 µM.

Test [9] deals with T2, Serine/threonine-protein kinase D1 (Homo sapiens). Conditions: at 1 µM.
For test [10], the target named is T3, Serine/threonine-protein kinase D2 (Homo sapiens) (UniProt Q9BZL6).
T3 sequence (whole entry): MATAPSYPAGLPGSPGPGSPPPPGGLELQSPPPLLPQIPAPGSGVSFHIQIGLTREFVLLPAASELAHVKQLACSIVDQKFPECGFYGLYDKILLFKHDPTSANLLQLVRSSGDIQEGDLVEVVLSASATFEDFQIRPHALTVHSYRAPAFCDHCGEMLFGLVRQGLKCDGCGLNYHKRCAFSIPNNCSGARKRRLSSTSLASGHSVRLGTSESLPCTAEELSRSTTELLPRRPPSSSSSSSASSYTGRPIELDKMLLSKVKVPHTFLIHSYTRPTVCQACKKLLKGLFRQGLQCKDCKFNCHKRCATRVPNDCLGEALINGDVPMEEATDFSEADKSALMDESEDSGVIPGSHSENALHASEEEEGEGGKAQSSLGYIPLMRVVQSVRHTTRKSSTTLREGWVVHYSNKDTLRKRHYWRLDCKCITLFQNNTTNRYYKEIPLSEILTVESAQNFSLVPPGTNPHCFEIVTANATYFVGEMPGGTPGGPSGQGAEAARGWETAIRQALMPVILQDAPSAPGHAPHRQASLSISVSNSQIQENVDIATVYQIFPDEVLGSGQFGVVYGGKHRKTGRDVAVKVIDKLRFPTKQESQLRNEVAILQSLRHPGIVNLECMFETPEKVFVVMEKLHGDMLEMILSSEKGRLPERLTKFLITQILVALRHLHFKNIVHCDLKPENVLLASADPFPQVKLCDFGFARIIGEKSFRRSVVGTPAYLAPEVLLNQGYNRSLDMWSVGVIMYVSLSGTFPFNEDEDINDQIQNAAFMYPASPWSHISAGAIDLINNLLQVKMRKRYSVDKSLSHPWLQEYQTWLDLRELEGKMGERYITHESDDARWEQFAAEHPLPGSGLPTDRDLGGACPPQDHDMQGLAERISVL
Conditions: at 0.1 µM.

Test [11] addresses T3, Serine/threonine-protein kinase D2 (Homo sapiens). Conditions: at 1 µM.
For test [12], the target named is T4, Serine/threonine-protein kinase D3 (Homo sapiens) (UniProt O94806).
T4 sequence (whole entry): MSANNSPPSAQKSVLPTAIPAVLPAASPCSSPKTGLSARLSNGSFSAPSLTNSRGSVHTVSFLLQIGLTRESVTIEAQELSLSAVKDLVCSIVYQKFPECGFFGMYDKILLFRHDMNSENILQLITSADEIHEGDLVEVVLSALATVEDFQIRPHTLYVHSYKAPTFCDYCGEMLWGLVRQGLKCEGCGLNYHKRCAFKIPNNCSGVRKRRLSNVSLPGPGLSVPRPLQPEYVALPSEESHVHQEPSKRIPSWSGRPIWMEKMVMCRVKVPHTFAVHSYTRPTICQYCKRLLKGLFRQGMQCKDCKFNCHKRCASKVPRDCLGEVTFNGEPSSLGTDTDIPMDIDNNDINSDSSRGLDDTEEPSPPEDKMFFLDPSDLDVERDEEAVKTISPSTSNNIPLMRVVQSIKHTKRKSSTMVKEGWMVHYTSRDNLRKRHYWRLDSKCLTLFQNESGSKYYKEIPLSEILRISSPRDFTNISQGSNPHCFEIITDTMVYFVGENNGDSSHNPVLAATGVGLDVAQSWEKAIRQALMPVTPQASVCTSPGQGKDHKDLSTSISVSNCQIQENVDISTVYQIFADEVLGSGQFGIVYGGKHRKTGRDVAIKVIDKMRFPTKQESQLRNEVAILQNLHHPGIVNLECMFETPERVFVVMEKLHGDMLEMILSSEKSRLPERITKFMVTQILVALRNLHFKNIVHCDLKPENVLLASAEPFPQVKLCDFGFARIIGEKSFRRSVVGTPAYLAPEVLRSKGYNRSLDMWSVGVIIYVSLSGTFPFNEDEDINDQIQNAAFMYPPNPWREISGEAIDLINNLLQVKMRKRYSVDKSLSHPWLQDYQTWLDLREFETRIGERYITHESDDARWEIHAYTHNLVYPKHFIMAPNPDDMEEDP
Conditions: at 0.1 µM.

For test [13], the target named is T4, Serine/threonine-protein kinase D3 (Homo sapiens). Conditions: at 1 µM.
Test [14] concerns the target T5, cGMP-dependent protein kinase 1 (Homo sapiens) (UniProt Q13976).
T5 sequence (whole entry): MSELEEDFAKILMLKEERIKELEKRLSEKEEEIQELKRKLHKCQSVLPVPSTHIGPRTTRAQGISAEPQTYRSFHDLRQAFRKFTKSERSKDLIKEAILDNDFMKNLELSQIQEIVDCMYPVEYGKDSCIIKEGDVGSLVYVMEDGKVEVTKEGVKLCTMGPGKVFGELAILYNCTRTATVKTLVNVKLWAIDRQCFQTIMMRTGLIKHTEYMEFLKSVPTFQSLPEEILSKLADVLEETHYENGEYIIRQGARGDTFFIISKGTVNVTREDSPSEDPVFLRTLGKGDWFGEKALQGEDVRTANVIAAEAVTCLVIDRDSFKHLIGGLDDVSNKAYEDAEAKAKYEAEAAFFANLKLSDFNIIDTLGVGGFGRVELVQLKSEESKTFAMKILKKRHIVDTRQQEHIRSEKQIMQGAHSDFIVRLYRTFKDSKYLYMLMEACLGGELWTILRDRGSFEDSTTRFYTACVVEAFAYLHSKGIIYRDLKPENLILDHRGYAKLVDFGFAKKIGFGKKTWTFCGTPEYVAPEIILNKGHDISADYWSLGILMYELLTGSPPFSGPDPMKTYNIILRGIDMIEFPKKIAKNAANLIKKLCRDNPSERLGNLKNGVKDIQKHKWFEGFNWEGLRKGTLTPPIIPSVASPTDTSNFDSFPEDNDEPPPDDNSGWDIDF
Conditions: at 0.1 µM.

Test [15] concerns the target T5, cGMP-dependent protein kinase 1 (Homo sapiens). Conditions: at 1 µM.
Test [16] deals with T6, cGMP-dependent protein kinase 2 (Homo sapiens) (UniProt Q13237).
T6 sequence (whole entry): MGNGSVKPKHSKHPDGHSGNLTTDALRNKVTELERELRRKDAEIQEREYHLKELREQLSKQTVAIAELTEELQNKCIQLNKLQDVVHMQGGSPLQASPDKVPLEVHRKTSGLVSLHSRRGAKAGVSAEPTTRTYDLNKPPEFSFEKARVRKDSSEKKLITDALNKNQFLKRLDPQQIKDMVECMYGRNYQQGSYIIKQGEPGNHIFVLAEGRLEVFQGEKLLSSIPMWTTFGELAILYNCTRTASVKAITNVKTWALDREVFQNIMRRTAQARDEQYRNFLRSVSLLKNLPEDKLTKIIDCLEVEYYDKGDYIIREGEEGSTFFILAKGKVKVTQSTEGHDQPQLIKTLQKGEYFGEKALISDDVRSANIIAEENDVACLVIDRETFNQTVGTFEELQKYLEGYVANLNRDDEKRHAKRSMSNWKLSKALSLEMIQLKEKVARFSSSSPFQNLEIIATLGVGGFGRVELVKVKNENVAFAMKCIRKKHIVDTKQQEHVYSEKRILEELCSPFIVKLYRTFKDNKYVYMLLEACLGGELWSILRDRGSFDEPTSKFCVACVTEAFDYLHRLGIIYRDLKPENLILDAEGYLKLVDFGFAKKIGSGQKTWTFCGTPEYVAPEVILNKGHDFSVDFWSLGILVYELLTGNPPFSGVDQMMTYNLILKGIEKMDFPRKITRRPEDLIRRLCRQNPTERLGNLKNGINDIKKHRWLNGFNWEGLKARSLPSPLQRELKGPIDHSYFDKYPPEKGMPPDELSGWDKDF
Conditions: at 0.1 µM.

Test [17] deals with T6, cGMP-dependent protein kinase 2 (Homo sapiens). Conditions: at 1 µM.
The target of test [18] is T7, cAMP-dependent protein kinase catalytic subunit PRKX (Homo sapiens) (UniProt P51817).
T7 sequence (whole entry): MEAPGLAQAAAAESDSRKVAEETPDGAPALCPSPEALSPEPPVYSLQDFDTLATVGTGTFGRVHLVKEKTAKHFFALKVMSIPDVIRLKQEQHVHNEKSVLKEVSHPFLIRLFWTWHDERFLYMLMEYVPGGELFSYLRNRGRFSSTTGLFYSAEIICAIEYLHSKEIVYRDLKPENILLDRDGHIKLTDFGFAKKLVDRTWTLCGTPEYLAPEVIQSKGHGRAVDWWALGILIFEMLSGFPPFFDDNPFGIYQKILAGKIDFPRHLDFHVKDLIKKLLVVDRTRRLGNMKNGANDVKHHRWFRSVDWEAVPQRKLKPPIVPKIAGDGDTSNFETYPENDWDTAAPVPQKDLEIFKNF
Conditions: at 0.1 µM.

For test [19], the target named is T7, cAMP-dependent protein kinase catalytic subunit PRKX (Homo sapiens). Conditions: at 1 µM.
The target in test [20] is Rho-associated protein kinase 1 (Homo sapiens) (UniProt Q13464). Conditions: at 0.1 µM.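 Note: values are mean percent inhibition of ROCK1.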
Chain of Rho-associated protein kinase 1 (Homo sapiens) (Q13464 2-1354 limits assumed): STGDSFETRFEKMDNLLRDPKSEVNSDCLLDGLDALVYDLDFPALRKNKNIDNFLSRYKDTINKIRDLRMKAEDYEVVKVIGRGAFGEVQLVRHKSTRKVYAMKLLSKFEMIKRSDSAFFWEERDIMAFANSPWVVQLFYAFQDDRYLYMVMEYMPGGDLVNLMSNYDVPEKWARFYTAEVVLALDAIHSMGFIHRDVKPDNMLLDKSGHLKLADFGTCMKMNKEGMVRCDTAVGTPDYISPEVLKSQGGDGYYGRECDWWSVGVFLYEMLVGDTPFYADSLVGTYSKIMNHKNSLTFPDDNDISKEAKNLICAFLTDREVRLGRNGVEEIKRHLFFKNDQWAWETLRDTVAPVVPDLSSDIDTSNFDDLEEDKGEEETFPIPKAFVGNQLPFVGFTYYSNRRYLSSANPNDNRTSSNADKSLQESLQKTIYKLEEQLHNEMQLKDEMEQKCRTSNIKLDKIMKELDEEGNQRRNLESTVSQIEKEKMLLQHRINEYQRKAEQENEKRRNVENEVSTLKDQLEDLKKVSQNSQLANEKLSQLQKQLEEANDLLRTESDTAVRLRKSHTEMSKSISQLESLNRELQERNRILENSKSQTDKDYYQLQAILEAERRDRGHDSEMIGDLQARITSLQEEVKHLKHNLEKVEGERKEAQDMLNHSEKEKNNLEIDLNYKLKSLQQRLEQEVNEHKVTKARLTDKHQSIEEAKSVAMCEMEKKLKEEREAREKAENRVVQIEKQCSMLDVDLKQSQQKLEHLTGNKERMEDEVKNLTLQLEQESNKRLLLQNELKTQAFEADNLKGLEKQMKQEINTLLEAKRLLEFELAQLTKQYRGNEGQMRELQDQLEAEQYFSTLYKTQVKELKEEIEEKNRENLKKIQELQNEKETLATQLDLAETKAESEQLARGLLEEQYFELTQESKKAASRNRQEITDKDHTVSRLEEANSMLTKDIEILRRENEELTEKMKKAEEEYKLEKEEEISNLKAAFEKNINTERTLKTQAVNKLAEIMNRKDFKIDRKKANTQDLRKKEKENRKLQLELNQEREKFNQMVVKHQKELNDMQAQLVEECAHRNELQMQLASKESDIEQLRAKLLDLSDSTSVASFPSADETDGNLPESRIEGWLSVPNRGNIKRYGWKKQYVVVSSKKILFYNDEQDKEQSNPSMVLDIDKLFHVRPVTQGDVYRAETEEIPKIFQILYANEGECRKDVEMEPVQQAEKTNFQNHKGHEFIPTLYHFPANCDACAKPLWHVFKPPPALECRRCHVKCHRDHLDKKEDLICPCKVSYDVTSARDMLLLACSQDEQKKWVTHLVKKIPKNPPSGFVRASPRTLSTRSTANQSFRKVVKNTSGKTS

Chain of Protein kinase C theta type (Homo sapiens) (Q04759 whole entry, looked up): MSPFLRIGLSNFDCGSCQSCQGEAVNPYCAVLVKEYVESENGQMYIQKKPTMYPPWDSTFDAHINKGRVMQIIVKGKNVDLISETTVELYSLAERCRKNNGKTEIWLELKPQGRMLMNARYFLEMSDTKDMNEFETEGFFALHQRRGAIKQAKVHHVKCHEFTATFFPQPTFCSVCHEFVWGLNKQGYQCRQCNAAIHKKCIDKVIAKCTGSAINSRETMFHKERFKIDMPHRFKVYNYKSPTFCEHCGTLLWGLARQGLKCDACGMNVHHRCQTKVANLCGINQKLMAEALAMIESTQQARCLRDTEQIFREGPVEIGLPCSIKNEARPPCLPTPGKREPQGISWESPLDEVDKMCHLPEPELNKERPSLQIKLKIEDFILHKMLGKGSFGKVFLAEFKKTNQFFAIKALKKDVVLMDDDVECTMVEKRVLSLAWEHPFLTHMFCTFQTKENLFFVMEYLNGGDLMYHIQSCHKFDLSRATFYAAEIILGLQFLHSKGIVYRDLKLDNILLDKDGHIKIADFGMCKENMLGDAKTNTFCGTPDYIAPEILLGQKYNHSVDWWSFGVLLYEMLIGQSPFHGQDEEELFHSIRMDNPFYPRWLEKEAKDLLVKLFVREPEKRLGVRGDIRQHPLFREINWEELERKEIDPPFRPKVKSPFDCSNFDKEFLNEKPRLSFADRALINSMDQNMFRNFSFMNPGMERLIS

As for `CCc1nn2ncccc2c1-c1ccnc(NC2CC2)n1`, the inhibition was 4.3% in test [1]; 0.47% in [2]; 0.64% in [3]; 0.97% in test [4]; 1.63% in test [5]; 1.1% in test [6]. For the same molecule, the inhibition in test [7] was 3.32%; in test [8], 2.35%; in test [9], 4.56%; in [10], 2.36%; in [11] it was 3.14%; in test [12] it was 1.73%. Also, the inhibition in test [13] was 2.57%; in test [14], 1.92%; in [15], 3.59%; in [16], 0.96%; in test [17], 3.27%; in test [18], 1.66%. In addition, the inhibition worked out at 0.72% in [19] and 0.66% in test [20].
For `O=S(=O)(CCNCc1ccc(-c2ccc3ncnc(Nc4ccc(OCc5cccc(F)c5)c(Cl)c4)c3c2)o1)c1ccccc1`, the inhibition in [1] was 6.38%; in test [2], 4.15%; in [3] it was 4.31%; in [4] it was 2.33%; in test [5], 2.85%; in test [6], 2.03%. Also, the inhibition in [7] worked out at 2.6%; in test [8] it was 5.17%; in test [9] it was 7.32%; in test [10], 5.52%; in test [11], 4.53%; in [12], 5.12%. For the same molecule, the inhibition came to 5.2% in [13]; 4.89% in [14]; 3.93% in test [15]; 3.34% in test [16]; 3.34% in [17]; 2.74% in test [18]. For the same molecule, the inhibition in test [19] amounted to 2.77%; in test [20], 2.37%.

The values are drawn from ChEMBL document CHEMBL1961873, “Compounds: GSK PKIS; Assays: Nanosyn kinase panel” (2012).
